PD-1 reverse act = reversal of PD-1 mediated T-cell inhibition | primary human CD4 T cells, PD-L1 beads, CellTiter-Glo 96 h | activation, % (no concentration beside the values) | 29,000 tested, under 10 active | AID 2316; call rule not given here;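 further: 0% = median vehicle wells and 100% = positive control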
YB-1 expr inh = YB-1 expression inhibition; AID 434959; U2OS, qRT-PCR YB-1 vs CDIP delta delta Cp, 16 h; hits give high values; zero = DMSO, each unit about twofold; 0.37% of 30,000 active; delta delta Cp (YB-1 minus CDIP) (no concentration beside the values);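 active means delta delta Cp rounded down to an integer at or above 3, about 3 SD of DMSO wells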;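 further: higher means less YB-1 transcript or more CDIP transcript relative to DMSO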
U2OS ROS induce = inducers of reactive oxygen species in cancer cells | 2% of 46,000 active | U2OS ROS induction, H2DCF-DA fluorescence | ROS induction (% of piperlongumine), % at 10 µM; in the data active means ROS induction above about 79%, passing the limit was not always enough; inconclusive means no clear call, values can overlap the other calls;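 further: 0% = DMSO vehicle median and 100% = reference compound median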
* hit, by the source's call; u = inconclusive; x = not tested or not shown. A selection: hits, their analogues and other compounds. The true share with any hit is near 2.3%.

SMILES	PD-1 reverse act	YB-1 expr inh	U2OS ROS induce
Cc1ccsc1/C=N/NC(=O)c1ccccn1	x	0.2	2
CCCn1c(=O)cc(N)n(-c2ccc(Cl)cc2)c1=O	x	x	-3
COc1ccc(-c2cc(-c3cccs3)nc(SC(C(=O)O)c3ccccc3)c2C#N)cc1 (stereo not given)	-6	x	149*
CN(C)CCCNc1ncnc2c1sc1nc(N3CCOCC3)c3c(c12)CCC3	-2	x	-29
C[C@H]1CN([C@@H](C)CO)C(=O)c2cccc(NC(=O)c3ccc(-c4nccs4)cc3)c2O[C@H]1CN(C)Cc1ccccc1	x	-0.49	8
O=C(COc1ccc(CO)cc1)Nc1ccccc1	4	x	-5
C[C@@H]1O[C@@H](O[C@H]2[C@@H]3C=CO[C@@H](O[C@@H]4O[C@H](CO)[C@@H](O)[C@H](O)[C@H]4O)[C@@H]3[C@@]3(CO)O[C@@H]23)[C@H](O)[C@H](OC(=O)/C=C/c2ccc(O)cc2)[C@H]1O	x	0.37	88*
C[C@H]1CN([C@@H](C)CO)C(=O)Cc2cc(NC(=O)CCC(F)(F)F)ccc2O[C@H]1CN(C)CC1CCCCC1	-2	0.2	99*
Cc1c(Br)c([N+](=O)[O-])nn1C(C)C(=O)NCc1ccco1 (stereo not given)	1	x	-13
O=C1CCN(S(=O)(=O)c2cccc(S(=O)(=O)c3ccc(Cl)cc3)c2)C2CCCCC12 (stereo not given)	x	x	-6
C[C@@H]1CN([C@@H](C)CO)C(=O)c2cccc(NC(=O)Nc3ccccc3)c2O[C@@H]1CN(C)Cc1ccc(Oc2ccccc2)cc1	x	0.26	87*
C[C@H](CO)N1C[C@H](C)[C@H](CN(C)S(=O)(=O)c2ccc(F)cc2)Oc2ncc(-c3cccc(C(F)(F)F)c3)cc2C1=O	x	-0.064	116*
COc1ccc(NC(=S)N(Cc2ccccc2)Cc2cccn2Cc2ccc(C)cc2C)cc1OC	x	x	12
COc1ccc(NC(=O)N(C)C[C@H]2Oc3ccc(NS(=O)(=O)c4ccc(OC)cc4)cc3CC(=O)N([C@@H](C)CO)C[C@H]2C)cc1	0	-0.093	3
CCS(=O)(=O)CCSc1nc(-c2ccccc2)cc(-c2ccccc2)c1C#N	x	x	98*
Cc1ccc(CCNC(=O)C2CCN(c3nc4ccccc4o3)CC2)cc1	x	x	-1
C=CCNC(=O)[C@@H]1[C@H]2C(=O)O[C@H](c3ccccc3)[C@H](c3ccccc3)N2[C@H](c2ccc(O)cc2)[C@@]12C(=O)N(C(=O)OCCOC)c1ccccc12	x	0.058	53
CC(/C=C/C1(O)C(C)CC(O)CC1(C)C)OC1OC(CO)C(O)C(O)C1O (stereo not given)	x	1.9	-6
Cc1cccc(C)c1OCC(=O)Nc1sc(C)c(C)c1C(N)=O	-3	x	2
C[C@@H]1CN([C@H](C)CO)C(=O)c2cccc(NC(=O)c3ccc(-c4nccs4)cc3)c2O[C@H]1CN(C)Cc1ccc(C(=O)Nc2ccccc2N)cc1	-2	-0.66	95*
CC1CCC(NC(=O)CCC(=O)Nc2nc(-c3cc4ccccc4oc3=O)cs2)CC1 (stereo not given)	x	x	35
C[C@@H]1CN([C@@H](C)CO)C(=O)c2cccc(NC(=O)CCCCCC(=O)Nc3ccccc3N)c2O[C@@H]1CN(C)Cc1ccccc1	2	-0.0057	3
Cc1csc(Nc2ccc(F)c(Cl)c2)[n+]1C(C)C	2	-0.35	-3
Cc1ccc(C)c(NC(=O)c2ccc(OCC(=O)Nc3cc(C(F)(F)F)ccc3Cl)cc2)c1	-3	x	0
COc1ccc(/C=C/C(=O)O[C@H]2[C@H](O[C@H]3[C@@H]4C=CO[C@@H](O[C@@H]5O[C@H](CO)[C@@H](O)[C@H](O)[C@H]5O)[C@@H]4[C@@]4(CO)O[C@@H]34)O[C@@H](C)[C@H](O)[C@H]2OC(C)=O)cc1	2	10*	-9
SMILES	PD-1 reverse act	YB-1 expr inh	U2OS ROS induce
Cc1ccc(-c2nnc(Nc3ccccc3)c3ccccc23)cc1S(=O)(=O)N1CCCCC1	x	x	66
CC(C)(C)C(=O)CSc1ncnc2sc3c(c12)CCCC3	-2	x	30
Cc1c(/C=C2\SC(c3ccccc3)=NC2=O)c(=O)n(-c2ccccc2)n1C	0	0.17	u
C[C@@H]1CN([C@@H](C)CO)C(=O)c2cccc(NS(C)(=O)=O)c2O[C@H]1CN(C)Cc1ccc(Oc2ccccc2)cc1	-1	0.014	10
CSc1nnc2c(n1)OC(C)N(C(C)=O)c1ccccc1-2 (stereo not given)	0	0.18	12
CC1(C)CCc2cc(-c3ccn(S(=O)(=O)c4ccc(Cl)cc4)n3)ccc2O1	-1	-0.34	96*
Cc1ccc(NC(=O)CSc2nnc(-c3ccncc3)n2-c2ccc(Cl)cc2)cc1F	-2	x	7
Cc1ccc(OC(=O)c2cc(S(=O)(=O)N3CCCC3)ccc2C)cc1C	x	x	4
COC(=O)c1cn(CC(N)=O)c2ccccc12	1	x	-8
CCCCc1nc2sc3c(Cl)ncnc3c2c2c1COC(C)(C)C2	x	x	113*
COc1cc(O)c2c(=O)c(OC)c(-c3cc(O)c(OC)c(OC)c3)oc2c1	-1	0.71	11
Cc1ccc(S(=O)(=O)Nc2ccc3c(c2)C(=O)N([C@H](C)CO)C[C@H](C)[C@@H](CN(C)S(=O)(=O)c2ccccc2)OCCCC[C@@H](C)O3)cc1	x	-0.22	137*
CCc1ccc2nc(N3CCC(C(=O)NC4CCCCC4)CC3)sc2c1	x	x	18
Cc1c(Cl)cccc1N(CC(=O)Nc1ccc(I)cc1)S(C)(=O)=O	1	x	-7
O=C(Nc1sc2c(c1C(=O)NCc1ccco1)CCCC2)c1ccc(Cl)cc1Cl	0	x	35
COc1ccc(C(=O)CSc2nnc(-c3ccc([N+](=O)[O-])cc3)o2)cc1	0	x	-6
Cc1ccc(S(=O)(=O)NC(C)C(=O)Nc2ccccc2F)cc1 (stereo not given)	0	x	-1
O=C(/C=C/c1ccc(O)cc1)OC[C@H]1O[C@@H](Oc2cc(O)c3c(c2)OC(c2ccc(O)cc2)CC3=O)[C@H](O)[C@@H](OC(=O)/C=C/c2ccc(O)cc2)[C@@H]1O (stereo not given in full)	-1	-0.19	165*
O=C(NCc1ccco1)c1ccccc1NC(=O)C1COc2ccccc2O1 (stereo not given)	0	x	-20
COC(=O)C1=C(N)C(C(=O)OC)=c2s/c(=C/c3ccccc3)c(=O)n2C1c1ccccc1 (stereo not given)	5	-0.19	0
CCn1c(SCC(=O)Nc2ccc(Br)cc2Cl)nnc1-c1ccccc1	1	x	-10
CCOc1cc(/C=C2\SC(=O)N(Cc3ccc(F)cc3)C2=O)ccc1O	x	x	10
Cc1cc(C)nc(SC(C)C(=O)Nc2ccccc2)n1 (stereo not given)	-2	x	4
CCOc1ccc2nc(SCC(=O)Nc3c(C)cccc3C)[nH]c2c1	-3	x	-7
CNC[C@@H]1Oc2ccc(NC(=O)NC(C)C)cc2CC(=O)N([C@@H](C)CO)C[C@@H]1C	x	0.12	7
SMILES	PD-1 reverse act	YB-1 expr inh	U2OS ROS induce
CCOC(=O)c1sc2ncn3c(-c4ccc(C)cc4)nnc3c2c1C	x	x	198*
CN1CCc2c(-c3cccs3)nc(OCc3ccccc3Br)c(C#N)c2C1	-12	0.13	168*
COc1cc2c(cc1O)C(c1cccs1)N(Cc1cccc(OC(F)(F)F)c1)CC2 (stereo not given)	x	0.53	8
CCc1c(C)c(C#N)c2nc3ccccc3n2c1NCCC(C)C	x	x	157*
C=CCn1c(=O)c2c(C)c(C)sc2n2c(Nc3ccc(C(=O)OCC)cc3)nnc12	0	-0.15	194*
CC(C)(C)c1ccc(S(=O)(=O)N2CCN(c3ccc([N+](=O)[O-])c(NCc4cccnc4)c3)CC2)cc1	-4	x	98*
COC(=O)C1=C(O)/C(=C/c2ccc(O)cc2)SC1=Nc1ccccc1	x	x	164*

Assay outcomes (PubChem)
